According to PubChem BioAssay (NCATS):
Inconclusive results are not listed. Values without a mark were called inactive. The source made the active and inactive calls. The call rests on the fitted dose curve; in most records, active means well fitted inhibition curve with a large enough effect; inconclusive means small, poorly fitted or top-dose-only effect; inactive means no such curve, though single readings can be large or run the other way.

Experiment: Primary qHTS for inhibitors of La Crosse Virus (LACV) - induced cell death in SH-SY5Y cells (AID 1508616);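 on activity change: top concentration of the series differs between compounds; 0% = infected DMSO wells and 100% = uninfected DMSO wells; higher means more rescue of cells from virus-induced death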
Conditions: SH-SY5Y LACV cytopathicity rescue, ATP luminescence, 6 d; series mostly up to 9.63 µM; activity change: at the top concentration
Outline: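 Luminescent ATP readout (ATPLite 1step, 5 min room temperature) measured rescue from LACV-induced death after 6 days of infection at 0.01 MOI; normalized to infected DMSO wells and uninfected DMSO wells.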
Potency means the concentration at half of the fitted maximal effect.

| SMILES | activity change | Potency |
| --- | --- | --- |
| O=C1NC(=O)c2cc(Nc3ccccc3)c(Nc3ccccc3)cc21 | 0.912% |  |
| COc1ccc2c(c1)c(CC(=O)O)c(C)n2Cc1ccc(Cl)cc1 | 21.7% |  |
| COc1ccccc1N1CCN(CCN(C(=O)c2ccc(F)cc2)c2ccccn2)CC1 | -0.657% |  |
| CCCC(=O)NCCc1c2n(c3ccc(OC)cc13)CCCc1ccccc1-2 | 55.1% |  |
| N#CC(=C(\N)Sc1ccccc1N)/C(C#N)=C(/N)Sc1ccccc1N | 82% |  |
| C=CCNc1ncnc2ccc(Br)cc12 | 77.6% |  |
| NC1(C(=O)O)CCc2cc(C(=O)O)ccc21 (stereo not drawn) | 15.2% |  |
| N[C@@H](CCC(=O)N[C@H](CSN=O)C(=O)NCC(=O)O)C(=O)O | 5.59% |  |
| CN1CCC2(CCN3CCc4c(oc5ccccc45)C3C2)N(C)C1=O (stereo not drawn) | -15.7% |  |
| O=C(O)c1ccccc1Nc1cccc(OCc2ccc3ccccc3n2)c1 | 12.1% |  |
| CC(=O)C(C)=O | 11.9% |  |
| Brc1c(Br)c(Br)c2[nH]cnc2c1Br | 16.8% |  |
| CN1Cc2sccc2C(c2ccc(O)c(O)c2)C1 (stereo not drawn) | -15.4% |  |
| Cc1nc(N=Nc2cc(S(=O)(=O)O)c3cc([N+](=O)[O-])cc(S(=O)(=O)O)c3c2)c(COP(=O)(O)O)c(C=O)c1O | -7.39% |  |
| O=[N+]([O-])c1cccc2c(Br)[nH]nc12 | 7.91% |  |
| CCCCCCCCCCC/C=C\C(C)(C)/C=C\CCCC(=O)O | -26.4% |  |
| CCC1(O)CC2CN(CCc3c([nH]c4ccccc34)[C@@](C(=O)OC)(c3cc4c(cc3OC)N(C)C3[C@]45CCN4CC=C[C@@](CC)([C@@H](OC(C)=O)[C@]3(O)C(=O)OC)[C@H]45)C2)C1 (stereo partly drawn) | -88.6% |  |
| CC(=O)N[C@@H](Cc1c[nH]c2ccccc12)C(=O)OCc1cc(C(F)(F)F)cc(C(F)(F)F)c1 | -6.43% |  |
| C[C@H](O)C(=O)C1=Nc2c(nc(N)[nH]c2=O)NC1 | 23.1% |  |

| SMILES | activity change | Potency |
| --- | --- | --- |
| Cc1cc(Cn2cnc3c2C[C@@H](C(=O)O)N(C(=O)C(c2ccccc2)c2ccccc2)C3)ccc1N | 2.95% |  |
| O=c1onc2cnc3ccccc3n12 | 18.7% |  |
| COc1cc2c(CCNC(C)=O)c[nH]c2cc1O | -16% |  |
| N[C@@H](Cc1c[nH]c2ccccc12)C(=O)O | 18.2% |  |
| C[C@H](NC(=O)/C(C#N)=C/c1ccc(O)c(O)c1)c1ccccc1 | 7.53% |  |
| N#Cc1cc2nc(O)c(O)nc2cc1[N+](=O)[O-] | -6.88% |  |
| CCCCCCC/C=C\CCCCCCCCC(=O)O | 15.6% |  |
| O=c1[nH]c(=O)c2nc3ccccc3nc2[nH]1 | 7.58% |  |
| C=C1C(=O)O[C@@H]2[C@H]3O[C@]3(C)CCC=C(C)CC[C@@H]12 | -29.4% |  |
| Fc1ccc(CN(C2=NCCN2)c2c(Cl)cccc2Cl)cc1 | -3.44% |  |
| NC(=O)c1cc[n+](CC2=C(C(=O)O)N3C(=O)[C@@H](NC(=O)[C@@H](c4ccccc4)S(=O)(=O)[O-])[C@H]3SC2)cc1 | 24.3% |  |
| CO/N=C(\C(=O)N[C@@H]1C(=O)N2C(C(=O)O)=C(CSc3nc(=O)c(O)nn3C)CSC12)c1csc(N)n1 (stereo partly drawn) | 13.7% |  |
| O=C(O)/C(=C/c1c(C(=O)O)[nH]c2cc(Cl)cc(Cl)c12)c1ccccc1 | -4.45% |  |
| O=C(N[C@@H](Cc1ccccc1)C(=O)CCl)OCc1ccccc1 |  | 1000 nM (active) |
| C/C(=C\c1ccc(C(=O)O)cc1)c1ccc2c(c1)C(C)(C)CCC2(C)C | 35.1% |  |
| NCC(O)c1ccc(O)c(O)c1 (stereo not drawn) | 5.87% |  |
| C=CCn1c(=O)c2c(nc(-c3ccc(S(=O)(=O)O)cc3)n2C)n(C)c1=O | 18.1% |  |
| NC(Cc1cccc(-c2ccccc2CP(=O)(O)O)c1)C(=O)O (stereo not drawn) | 23.9% |  |
| C[C@@]1(C2CCCC2)Cc2cc(OCC(=O)O)c(Cl)c(Cl)c2C1=O | -20.2% |  |
